Active and inactive are the calls of the source.
Tests used:
[1] = tested on: Plasmodium falciparum Sir2 (PF13_0152, Sir2A); test: pfSir2 binders on small-molecule microarrays, primary screen, biochemical, small-molecule microarray, 635 nm fluorescence (AID 1098); conditions: small-molecule microarray binding, fluorescence 635 nm; higher = more signal;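 further: score merges spot fluorescence intensity with its signal-to-noise ratio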
[2] = small-molecule microarray binders of probe aDKK1, primary screen, biochemical, biotinylated probe, 635/667 nm fluorescence (AID 1099); conditions: higher = more signal;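 further: score merges 667nm spot fluorescence with signal to noise across triplicate slides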
[3] = small-molecule microarray binders of probe aCHRDL2, primary screen, biochemical, biotinylated probe, 635/667 nm fluorescence (AID 1100); conditions: higher = more signal
[4] = splicing luciferase reporter signal modulators, primary screen, spliceosome inhibition project, cell-based, HEK293, splice +/- reporter (AID 1101); conditions: luminescence, 24 h, higher = more signal, called active from +8 up or from −8 down;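 further: HEK293 cells carrying a splicing-competent luciferase reporter gene; test concentration not given here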
[5] = molecular target: Fibroblast growth factor 10 (Homo sapiens) (UniProt O15520); test: FGF10 binders on small-molecule microarrays, primary screen, biochemical, small-molecule microarray, 635 nm fluorescence (AID 1102); conditions: FGF10 binding, fluorescence 635 nm, higher = more signal
[6] = tested on: glycogen synthase kinase-3 (GSK3A per assay name; protocol says GSK3B); test: GSK3 binders on small-molecule microarrays, primary screen, biochemical, small-molecule microarray, 635 nm fluorescence, GSK3A (AID 1103); conditions: small-molecule microarray binding, fluorescence 635 nm; higher = more signal; further: the record names both GSK3A and GSK3B
[7] = molecular target: Epidermal growth factor receptor (Homo sapiens) (UniProt P00533); test: EGFR binders on small-molecule microarrays, primary screen, biochemical, small-molecule microarray, 635 nm fluorescence (AID 1104); conditions: EGFR binding, higher = more signal;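 further: score merges 667 nm emission intensity with spot signal to noise over triplicate slides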
[8] = molecular target: Follistatin-related protein 3 (Homo sapiens) (UniProt O95633); test: FSTL3 binders on small-molecule microarrays, primary screen, biochemical, small-molecule microarray, 635 nm fluorescence (AID 1105); conditions: FSTL3 binding, higher = more signal;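 further: score merges emission near 667 nm and signal to noise per printed spot across three slides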
[9] = molecular target: Dickkopf-related protein 1 (Homo sapiens) (UniProt O94907); test: DKK1 binders on small-molecule microarrays, primary screen, biochemical, small-molecule microarray, 635 nm fluorescence scan (AID 1106); conditions: DKK1 binding, higher = more signal;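 further: score merges emission near 667 nm with signal to noise over three replicate slides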
[10] = tested on: Inhibin beta A chain (activin A); test: INHBA (activin A) binders on microarrays, primary screen, biochemical, small-molecule microarray, 635 nm fluorescence scan (AID 1107); conditions: small-molecule microarray binding, higher = more signal;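 further: mouse activin A protein probed at 4.33 µg/mL on printed slides; score merges bound-protein fluorescence near 667 nm with spot signal-to-noise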
[11] = tested on: Human papillomavirus type 1a protein E7 (residues 44-93); test: HPV1a E7 fragment binders on microarrays, primary screen, biochemical, small-molecule microarray, residues 44-93, 635 nm fluorescence (AID 1108); conditions: small-molecule microarray binding, fluorescence 635 nm; higher = more signal;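 further: E7 fragment applied at 1 µg/mL in TBST for 1 h at 4 C; score combines spot fluorescence with its signal to noise ratio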
[12] = modulators of HCV replicon luciferase signal, primary screen, HCV replication inhibitor project, Huh7 cells, luciferase reporter (AID 1109); conditions: 48 h, higher = more signal;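 further: huh7 hepatoma cells harbouring a luciferase neomycin HCV replicon reporter; luciferase luminescence as measure of HCV replicon replication; test concentration not given here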
[13] = molecular target: Left-right determination factor 2 (Homo sapiens) (UniProt O00292); test: LEFTY2 binders on small-molecule microarrays, primary screen, biochemical, small-molecule microarray, 635 nm fluorescence scan (AID 1110); conditions: LEFTY2 binding, higher = more signal
[14] = molecular target: Calmodulin-1 (Homo sapiens) (UniProt P0DP23); test: CALM1 binders on microarrays, EGTA buffer, profiling panel, biochemical, small-molecule microarray, Cy5-labelled CALM1 (AID 1111); conditions: Cy5-CALM1 binding fluorescence, higher = more signal;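 further: labelled calmodulin applied in Tris saline Tween buffer holding calcium plus EGTA and DTT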
[15] = molecular target: Calmodulin-1 (Homo sapiens) (UniProt P0DP23); test: calcium-bound CALM1 binders on microarrays, profiling panel, artefact control for SMM control-protein annotation, biochemical, small-molecule microarray, Cy5-labelled CALM1, plus calcium (AID 1112); conditions: Cy5-CALM1 binding fluorescence, higher = more signal;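 further: score merges spot fluorescence with signal to noise from triplicate slides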
[16] = small-molecule microarray binders of probe aWnt5a, primary screen, biochemical, biotinylated probe, 635/667 nm fluorescence (AID 1113); conditions: higher = more signal;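 further: score merges 667 nm fluorescence intensity with signal-to-noise per printed feature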
[17] = small-molecule microarray binders of probe aShh, primary screen, biochemical, biotinylated probe, 635/667 nm fluorescence (AID 1114); conditions: higher = more signal;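 further: probe is biotin-labelled aShh protein from a stem cell growth factor screen; measures binding of labelled protein to compounds printed on the slide; score merges feature fluorescence at 667 nm with signal-to-noise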
[18] = small-molecule microarray binders of probe aNog, primary screen, biochemical, biotinylated probe, 635/667 nm fluorescence (AID 1115); conditions: higher = more signal;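 further: probe is biotinylated aNog protein used at 0.15 µg/mL for 1 h at 4 C; z-score combines 667 nm fluorescence of each spot with its signal to noise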
[19] = molecular target: Torsin-1A-interacting protein 1 (Homo sapiens) (UniProt Q5JTV8); test: LAP1 binders from COS7 cell lysate, primary screen, small-molecule microarray, 635/667 nm fluorescence (AID 1116); conditions: COS7-hLAP1 lysate binding, 635 nm fluorescence, higher = more signal
[20] = molecular target: Alpha-bungarotoxin (Bungarus multicinctus) (UniProt P60615); test: alpha-bungarotoxin binders on microarray, profiling panel, artefact control for SMM control protein annotation, biochemical, small-molecule microarray, Alexa647 label, 635/667 nm fluorescence (AID 1117); conditions: alpha-BTX-A647 binding fluorescence, higher = more signal
Sequence of Alpha-bungarotoxin (Bungarus multicinctus) (P60615 whole entry, looked up): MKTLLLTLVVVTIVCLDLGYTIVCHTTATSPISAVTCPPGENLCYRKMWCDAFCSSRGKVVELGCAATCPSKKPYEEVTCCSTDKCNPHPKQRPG

Sequence of Dickkopf-related protein 1 (Homo sapiens) (O94907 whole entry, looked up): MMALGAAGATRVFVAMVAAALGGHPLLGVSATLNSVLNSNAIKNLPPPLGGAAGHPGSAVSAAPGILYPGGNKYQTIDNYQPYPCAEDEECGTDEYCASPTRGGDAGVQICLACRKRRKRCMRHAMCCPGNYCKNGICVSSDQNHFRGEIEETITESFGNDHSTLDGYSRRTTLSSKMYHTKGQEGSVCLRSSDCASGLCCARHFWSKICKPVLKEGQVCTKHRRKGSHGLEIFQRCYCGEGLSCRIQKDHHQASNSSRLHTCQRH
Sequence of Torsin-1A-interacting protein 1 (Homo sapiens) (Q5JTV8 whole entry, looked up): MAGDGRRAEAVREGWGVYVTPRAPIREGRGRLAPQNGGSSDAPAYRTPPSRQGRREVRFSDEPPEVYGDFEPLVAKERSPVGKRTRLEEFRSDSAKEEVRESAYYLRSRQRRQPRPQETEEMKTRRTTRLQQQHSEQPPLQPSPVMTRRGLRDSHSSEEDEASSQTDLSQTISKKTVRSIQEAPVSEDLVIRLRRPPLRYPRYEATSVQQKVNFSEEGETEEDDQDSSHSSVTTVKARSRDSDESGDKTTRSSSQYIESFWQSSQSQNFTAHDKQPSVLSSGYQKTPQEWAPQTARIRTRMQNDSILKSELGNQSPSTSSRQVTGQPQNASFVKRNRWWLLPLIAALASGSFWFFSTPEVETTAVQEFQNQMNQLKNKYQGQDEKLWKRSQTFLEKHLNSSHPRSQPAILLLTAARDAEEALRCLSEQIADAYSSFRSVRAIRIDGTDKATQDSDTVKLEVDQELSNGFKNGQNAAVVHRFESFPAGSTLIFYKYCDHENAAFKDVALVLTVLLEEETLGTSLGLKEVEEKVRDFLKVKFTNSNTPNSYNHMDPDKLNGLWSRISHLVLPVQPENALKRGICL
Sequence of Left-right determination factor 2 (Homo sapiens) (O00292 whole entry, looked up): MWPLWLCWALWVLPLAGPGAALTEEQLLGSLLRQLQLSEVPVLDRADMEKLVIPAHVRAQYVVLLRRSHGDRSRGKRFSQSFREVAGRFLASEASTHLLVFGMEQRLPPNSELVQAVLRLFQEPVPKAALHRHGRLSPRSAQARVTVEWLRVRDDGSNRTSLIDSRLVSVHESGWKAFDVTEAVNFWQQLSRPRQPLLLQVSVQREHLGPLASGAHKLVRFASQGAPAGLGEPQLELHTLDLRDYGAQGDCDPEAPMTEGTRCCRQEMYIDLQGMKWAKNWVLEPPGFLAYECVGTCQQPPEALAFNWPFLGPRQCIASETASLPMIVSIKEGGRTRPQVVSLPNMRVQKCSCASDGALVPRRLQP
Sequence of Fibroblast growth factor 10 (Homo sapiens) (O15520 whole entry, looked up): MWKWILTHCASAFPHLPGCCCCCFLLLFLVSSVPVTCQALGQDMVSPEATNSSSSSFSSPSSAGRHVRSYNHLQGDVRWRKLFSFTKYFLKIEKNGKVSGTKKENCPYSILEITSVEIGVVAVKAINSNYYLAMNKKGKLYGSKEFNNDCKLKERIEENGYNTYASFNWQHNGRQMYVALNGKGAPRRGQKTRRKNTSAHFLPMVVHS
Sequence of Follistatin-related protein 3 (Homo sapiens) (O95633 whole entry, looked up): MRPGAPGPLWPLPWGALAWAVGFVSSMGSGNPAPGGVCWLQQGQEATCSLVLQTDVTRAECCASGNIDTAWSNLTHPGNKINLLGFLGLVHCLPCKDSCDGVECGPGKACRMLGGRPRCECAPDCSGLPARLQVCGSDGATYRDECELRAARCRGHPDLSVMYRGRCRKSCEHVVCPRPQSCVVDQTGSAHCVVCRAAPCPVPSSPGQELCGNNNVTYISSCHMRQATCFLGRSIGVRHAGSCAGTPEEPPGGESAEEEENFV
Sequence of Epidermal growth factor receptor (Homo sapiens) (P00533 whole entry, looked up): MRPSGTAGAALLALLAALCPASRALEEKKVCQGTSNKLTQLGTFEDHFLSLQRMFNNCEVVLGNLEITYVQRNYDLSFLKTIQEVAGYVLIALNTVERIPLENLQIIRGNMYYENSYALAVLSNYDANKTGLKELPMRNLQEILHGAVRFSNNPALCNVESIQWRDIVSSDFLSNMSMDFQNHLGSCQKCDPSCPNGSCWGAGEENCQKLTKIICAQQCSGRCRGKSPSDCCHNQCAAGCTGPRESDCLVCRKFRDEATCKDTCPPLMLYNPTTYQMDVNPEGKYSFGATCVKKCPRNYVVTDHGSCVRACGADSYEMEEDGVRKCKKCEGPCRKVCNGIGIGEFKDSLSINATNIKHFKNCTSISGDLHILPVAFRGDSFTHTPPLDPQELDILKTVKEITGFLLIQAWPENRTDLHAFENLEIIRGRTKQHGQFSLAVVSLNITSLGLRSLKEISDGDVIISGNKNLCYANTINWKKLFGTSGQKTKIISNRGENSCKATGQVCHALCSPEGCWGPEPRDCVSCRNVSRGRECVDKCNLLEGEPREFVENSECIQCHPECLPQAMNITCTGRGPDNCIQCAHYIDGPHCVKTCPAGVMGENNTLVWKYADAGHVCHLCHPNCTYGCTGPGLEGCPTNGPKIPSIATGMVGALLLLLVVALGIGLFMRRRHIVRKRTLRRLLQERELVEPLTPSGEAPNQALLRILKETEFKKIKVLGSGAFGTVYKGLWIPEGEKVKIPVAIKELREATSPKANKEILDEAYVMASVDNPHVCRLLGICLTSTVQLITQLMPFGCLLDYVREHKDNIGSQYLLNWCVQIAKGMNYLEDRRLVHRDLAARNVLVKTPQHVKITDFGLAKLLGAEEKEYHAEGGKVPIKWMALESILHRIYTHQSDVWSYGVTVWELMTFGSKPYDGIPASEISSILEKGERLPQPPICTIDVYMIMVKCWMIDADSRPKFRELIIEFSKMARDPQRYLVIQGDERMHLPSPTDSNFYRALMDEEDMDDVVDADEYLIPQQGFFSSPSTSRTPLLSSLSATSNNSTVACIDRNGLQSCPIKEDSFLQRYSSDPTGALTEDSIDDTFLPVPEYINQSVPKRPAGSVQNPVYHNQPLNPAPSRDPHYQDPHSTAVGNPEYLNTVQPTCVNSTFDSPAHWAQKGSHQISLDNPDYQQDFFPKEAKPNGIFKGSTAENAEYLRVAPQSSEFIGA

SMILES	composite z-score [1]	composite z-score [2]	composite z-score [3]	z-score [4]	composite z-score [5]	composite z-score [6]	composite z-score [7]	composite z-score [8]	composite z-score [9]	composite z-score [10]	composite z-score [11]	z-score [12]	composite z-score [13]	composite z-score [14]	composite z-score [15]	composite z-score [16]	composite z-score [17]	composite z-score [18]	composite z-score [19]	composite z-score [20]
COc1ccc(C#Cc2ccc3c(c2)[C@]2(C(=O)N3)[C@H](C(=O)Nc3nc4ccccc4s3)[C@H]3C(=O)O[C@H](c4ccccc4)[C@H](c4ccccc4)N3[C@@H]2c2ccc(O)cc2)cc1	1.15	1.06	0.144	-0.444 (inactive)	1.43	1.25	0.516	1.48	0.63	1.09	1.42	-1.04	0.653	1.7	0.782	0.383	1.3	2.23	0.934	1.66
Cc1ccc(S[C@]2(C(=O)NCCCN(C)C)CC(=O)N(Cc3ccccc3C(F)(F)F)[C@@H]2c2ccc(CO)cc2)cc1	-1.14	0.631	0.95	0.375 (inactive)	-0.904	-0.761	-0.636	-1.47	-0.798	0.94	-0.812	-0.767	-1.89	-0.168	0.0625	-0.0944	0.0893	0.216	0.122	0.266
COC(=O)[C@@]1(CCC(=O)OC(C)(C)C)N=C(c2ccc(OCCCO)cc2)O[C@H]1c1ccccc1N=[N+]=[N-]	1.13	0.255	0.662	2.6 (inactive)	-0.113	-0.0727	-0.336	0.542	0.0186	0.431	0.799	-1.85	-0.0736	1.17	0.356	0.0101	0.178	-0.193	1.06	0.654
CCC(CC)C(O)C1C=CC2C(=O)NC(=O)C2N1Nc1ccc(Cl)cc1Cl (stereo not given)	1.28	0.921	1	1.6 (inactive)	0.626	0.451	-0.304	0.934	-0.267	0.764	0.672	-0.759	-0.46	1.93	1.15	-0.12	0.234	-0.452	0.247	1.05
C=C(/C(=C/C[C@H](OC(C)=O)c1ccc(CO)o1)c1cc(C(=O)OC)ccc1OC)C(C)C	-0.415	-0.0153	-0.0899	-0.0448 (inactive)	0.505	-0.196	-0.455	0.397	0.0625	0.463	-0.3	-2.22	-0.183	-0.0278	-0.061	-0.0506	0.318	0.168	0.0916	-0.829
COC(=O)[C@@]1(Cc2ccc(OC)cc2)[C@H]2c3cc(C(=O)N(C)C)n(CCc4ccccn4)c3C[C@H]2CN1C(=O)c1ccccc1	0.566	1.62	1.41	0.317 (inactive)	0.286	-0.133	-0.011	0.0285	-0.586	0.937	0.263	-0.845	-0.288	0.993	0.93	0.675	1.31	0.854	1.01	0.248
C=C[C@H](C)[C@@H](OC(=O)Nc1ccc(OC)cc1)c1ccc(O)c2ccccc12	0.408	-0.398	-0.083	2.41 (inactive)	-0.117	-0.177	-0.568	0.386	0.209	0.722	-0.626	-3.43	-0.239	-0.582	-0.461	-0.178	0.318	0.152	0.534	-0.177
COc1cc2c(cc1O)C(c1cccs1)N(C)CC2 (stereo not given)	0.0826	-0.287	0.0135	0.153 (inactive)	-0.654	-0.995	0.0174	-0.558	-0.332	0.0723	-1.61	0.159	-0.496	-0.705	0.423	-0.126	-0.2	-0.215	-0.205	-0.759
CCCC[C@H]1OB(O)C[C@H]2C1=C(COC)C[C@H]1C(=O)N(C)C(=O)[C@H]12	0.0079	-0.252	-0.599	0.377 (inactive)	0.486	-0.0431	0.12	0.564	0.281	0.687	0.343	-0.918	0.358	0.223	-0.596	-0.152	-0.0626	-0.0496	-0.321	1.16
O=C(NC1CC1)[C@@H]1c2ccccc2C(=O)N(Cc2ccccc2Cl)[C@H]1c1ccc(CO)cc1	0.814	0.893	1.02	-0.544 (inactive)	0.474	1.24	0.186	0.654	0.63	1.17	0.791	-2.09	0.697	1.08	0.287	-0.0765	-0.138	0.233	1.46	0.759
COC(=O)[C@@]1(Cc2ccc(F)cc2)[C@H]2c3cc(C(=O)N(C)C)n(Cc4ccc(Cl)c(C(F)(F)F)c4)c3C[C@H]2CN1C(=O)c1ccccc1	0.546	1.6	1.46	-2.25 (inactive)	0.336	1.31	0.175	0.923	-0.473	0.651	0.199	-2.11	-0.401	2.75	1.63	-0.101	-0.0578	-0.222	2.41	2.36
